The text below walks through data of PubChem BioAssay (NCATS).

Unmarked numbers belong to inactive results. Inconclusive results are not listed. Active and inactive are the calls of the source. Calls follow the shape of the dose curve; as a rule, active = well fitted curve in the direction sought with a large enough effect; inconclusive = small, poorly fitted or top-dose-only effect, or another doubt; inactive = no such curve, though single readings can be large; an effect the other way counts as inactive or inconclusive.

Test [1] can be described thus: qHTS to identify inhibitors of the type 1 interferon - major histocompatibility complex class I in skeletal muscle: primary screen against the NCATS LOPAC collection (AID 1347405).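 Also: lytic HiBiT luminescence reporting HLA-B protein level.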 Also: potency is read from the fitted curve at half-maximal effect. In a few lines: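 Immortalized human C25cl48 myoblasts with HiBiT knocked into endogenous HLA-B*08:01 were stimulated with 4.0 ng/ml IFN-beta and given compounds in a 7-point, 1:4.3 titration from 46 uM final; after 24 hrs, lytic HiBiT luminescence was read.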

Test [2] can be described thus: qHTS for inhibitors of adenylyl cyclases using a fission yeast platform: a pilot screen against the NCATS LOPAC library (AID 1347410).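 Also: plate controls were DMSO vehicle for no effect and DPI positive control for full effect.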 In a few lines:
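Inhibition of GNAS-stimulated AC9 activity in S. pombe was inferred from derepression of a PKA-repressed fbp1-GFP reporter, measured as cytometric fluorescence after 18 h at 30C with compounds at up to 57 µM.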
Background: qHTS replaces the single test concentration by a dilution series.

Test [3] can be described thus: Validation qHTS assay for inhibitors of Activation Induced Cytidine Deaminase (AID): UDG Counterscreen signal (AID 1347427). Also: 0% is about no effect. The essentials:
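Counterscreen read of UDG activity (2 U/mL, 4/3x) in the FRET deamination format with AID (1 uM, 4/3x), DJC20/DJC23 substrates (250 nM, 4x), 4 h at room temperature. NaOH stop, fluorescence at 560 ex/665 em.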

For test [4], the target named is Single-stranded DNA cytosine deaminase (Homo sapiens) (UniProt Q9GZX7). In words: Validation qHTS assay for inhibitors of Activation Induced Cytidine Deaminase (AID): AID signal (AID 1347429). Also: % is scaled to controls: 0 for no effect and ±100 for the full control effect. The essentials: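 AID and UDG were combined and compounds added at final up to 114 uM, then DJC20/DJC23 FRET substrate was added for 4 hr at room temperature. NaOH was then added for 30 min before fluorescence was read at 540/590 nm.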
Chain of Single-stranded DNA cytosine deaminase (Homo sapiens) (Q9GZX7 whole entry, looked up): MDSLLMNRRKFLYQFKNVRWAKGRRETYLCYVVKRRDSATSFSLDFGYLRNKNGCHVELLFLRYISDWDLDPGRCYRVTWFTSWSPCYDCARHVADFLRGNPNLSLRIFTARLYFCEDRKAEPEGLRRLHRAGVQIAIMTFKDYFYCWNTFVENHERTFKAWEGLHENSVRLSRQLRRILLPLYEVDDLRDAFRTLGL

The nature of test [5]: Primary qHTS for inhibitors of La Crosse Virus (LACV) - induced cell death in SH-SY5Y cells (AID 1508616).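 Also: top concentration of the series differs between compounds; 0% = infected DMSO wells and 100% = uninfected DMSO wells; higher means more rescue of cells from virus-induced death.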 The essentials:
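Luminescent ATP readout (ATPLite 1step, 5 min room temperature) measured rescue from LACV-induced death after 6 days of infection at 0.01 MOI; normalized to infected DMSO wells and uninfected DMSO wells.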

Test [6] concerns the target Calcium and integrin-binding protein 1 (Homo sapiens) (UniProt Q99828). In words: Validation qHTS for Identification of Calcium Integrin Binding protein 1 (CIB1) Competitor (AID 1508618). Also: % is scaled to controls: 0 for no effect and ±100 for the full control effect. In a few lines: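 Fluorescence polarization with 1 uM CIB1-GST and 100 nM FITC-alphaIIb peptide in HEPES pH 7.4, NaCl, 5 mM CaCl2, Tween20. Compounds at up to 114 uM final, preincubated with protein 15 min; read after 15 min more at RT.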

Test [7] concerns the target Papain (Carica papaya) (UniProt P00784). In words: Primary qHTS assay for inhibitors of the protease papain (AID 1645873).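 Also: papain turnover of Z-FR-AMC read as the AMC fluorescence gain over 10 min.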 Also: potency is read from the fitted curve at half-maximal effect.
The nature of test [8]: Counterscreen qHTS for small molecule stabilizers of the endoplasmic reticulum resident proteome: GLuc-NoTag assay (AID 1508627). Also: potency is read from the fitted curve at half-maximal effect. The essentials: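 SH-SY5Y cells stably expressing constitutively secreted GLuc without SERCaMP tag, exposed to compound for 19 hr, then to 100 nM thapsigargin for 4 hr at 37C. Medium luciferase was read by coelenterazine luminescence without lysis.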
In general terms: A counterscreen serves to expose hits that act by an unwanted route or on another target.

A short description of test [9]: Confirmatory qHTS for small molecule stabilizers of the endoplasmic reticulum resident proteome: Secreted ER Calcium Modulated Protein (SERCaMP) assay (AID 1508628).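 Also: SH-SY5Y cells given compound 16 h then thapsigargin 100 nM for 4 h; series mostly up to about 76 µM; % is scaled to controls: 0 for no effect and ±100 for the full control effect; nearly all actives have a fitted effect of over 40% in size.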 The essentials:
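We seeded SH-SY5Y-GLuc-SERCaMP cells, added compounds (three concentrations in the primary run, eleven up to 76.6 uM in confirmation), incubated 16 h, depleted ER calcium with thapsigargin, and read luciferase 4 h later.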

Test [10] in a line: Cell Viability qHTS for small molecule stabilizers of the endoplasmic reticulum resident proteome (AID 1508629).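 Also: human SH-SY5Y neuroblastoma cells carrying the GLuc-SERCaMP reporter; compound exposure about 46 h in total before the viability read; % is scaled to controls: 0 for no effect and ±100 for the full control effect.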 Conditions: cell viability counter-screen, 100 nM thapsigargin for final 4 h.
Test [11] is described as follows: Primary qHTS for small molecule stabilizers of the endoplasmic reticulum resident proteome: Secreted ER Calcium Modulated Protein (SERCaMP) assay (AID 1508630). Also: % is scaled to controls: 0 for no effect and ±100 for the full control effect. The essentials:
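GLuc-SERCaMP-expressing SH-SY5Y cells, pretreated 16 h with compound, are challenged with thapsigargin to empty ER calcium stores; after 4 h, coelenterazine is added directly to the medium and luminescence is imaged.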

Chain of Papain (Carica papaya) (P00784 whole entry, looked up): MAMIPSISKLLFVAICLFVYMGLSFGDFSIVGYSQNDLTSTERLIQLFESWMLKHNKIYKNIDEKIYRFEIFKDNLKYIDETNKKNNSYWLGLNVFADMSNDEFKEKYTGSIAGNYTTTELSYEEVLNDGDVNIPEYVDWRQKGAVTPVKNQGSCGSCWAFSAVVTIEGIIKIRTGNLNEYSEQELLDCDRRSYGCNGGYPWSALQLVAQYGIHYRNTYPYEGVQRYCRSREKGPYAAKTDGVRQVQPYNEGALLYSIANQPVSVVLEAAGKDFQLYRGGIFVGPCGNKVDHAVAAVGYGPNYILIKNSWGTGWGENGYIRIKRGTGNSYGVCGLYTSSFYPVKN
Chain of Calcium and integrin-binding protein 1 (Homo sapiens) (Q99828 whole entry, looked up): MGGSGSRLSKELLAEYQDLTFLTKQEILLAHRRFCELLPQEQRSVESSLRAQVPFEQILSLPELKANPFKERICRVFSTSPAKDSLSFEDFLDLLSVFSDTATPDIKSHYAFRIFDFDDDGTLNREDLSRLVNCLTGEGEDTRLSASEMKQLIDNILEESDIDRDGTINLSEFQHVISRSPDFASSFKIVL

As for `Nn1nnc2ccccc21`, the Potency entry in test [1], in test [3], in [4], in test [5], in [6] and in test [7] was “inactive” throughout. Also, the compound was called inactive in test [2].

Turning to `C[C@]12C=CC(=O)C=C1CC[C@@H]1C2=CC[C@]2(C)[C@@H](C(=O)CN3CCN(c4cc(N5CCCC5)nc(N5CCCC5)n4)CC3)CC[C@@H]12`, the Potency entry in [1], in [3], in [4], in test [5] and in test [8] was “inactive” in each case. Also, the compound was called inactive in test [2].

Consider `Nc1ncnc2c1ncn2C1CCCO1` (centres undefined), for which the Potency entry in [1], in test [3], in test [4], in test [5], in test [6] and in [7] was “inactive” in each case. The compound was called inactive in [2].

On to `N[C@@H](Cc1c[nH]c2ccccc12)C(=O)O`, for which the Potency entry in test [1], in [3], in test [4], in test [5], in test [6] and in [7] was “inactive” throughout. Besides, in [2], the outcome was inactive.

`CCCCC[C@H](CC(=O)NO)C(=O)N[C@H](C(=O)N1CCC[C@H]1CO)C(C)C`: the Potency result in test [1], in test [3], in test [4], in test [5], in test [6] and in test [7] was “inactive” throughout. Moreover, the outcome in [2] was inactive.

In the case of `CC(=O)C(C)=O`, the Potency entry in test [1], in [3], in test [4], in test [5], in test [6] and in [7] was “inactive” throughout. For the same compound, the call in test [2] was inactive.

Regarding `O=C(OCCN1CCOCC1)C1(c2ccccc2)CCCCC1`, the Potency entry in test [1], in test [3], in test [4], in [5], in [6] and in test [7] was “inactive” throughout. For the same compound, in test [2], the compound was called inactive.

With `N#C/C(=C\c1ccc(O)c(O)c1)C(=O)NCCCNC(=O)/C(C#N)=C/c1ccc(O)c(O)c1`, the Potency entry in test [1], in [3], in test [4] and in [5] was “inactive” throughout. The outcome in test [2] was inactive. Moreover, the results for the Potency in test [8] and in test [7] were 20 µM (active) and 22.4 µM (active), respectively.

For `COc1ccc(CCN(C)CCc2ccc(OC)c(OC)c2)cc1OC`, the Potency result in [1], in [3], in test [4], in test [5], in [8] and in [9] was “inactive” throughout. For the same compound, the Potency entry in test [11] and in [7] was “inactive” each time. Besides, the compound was called inactive in test [2]. In addition, in test [10], the max response was 1.86%.

With `Cc1ccc([N+](=O)[O-])cc1S(=O)(=O)N(C)C`, the Potency result in test [1], in test [3], in [4], in [5], in test [6] and in test [7] was “inactive” each time. Moreover, the compound was called inactive in test [2].

For `CC(=O)O[C@H]1CC2(C)[C@@H](C[C@@H](O)[C@H]3[C@@]4(C)CC[C@@H](O)[C@@H](C)[C@@H]4CC[C@@]32C)C1=C(CCC=C(C)C)C(=O)O` (some centres undefined), the Potency entry in test [1], in [3], in test [4], in [5], in test [6] and in test [7] was “inactive” in each case. In addition, the result in test [2] was inactive.

As to `Oc1ccc(/C=C/c2ccc(/C=C/c3ccc(O)cc3)c(Br)c2)cc1`, the Potency result in test [1], in test [3], in test [4], in test [5], in [6] and in test [7] was “inactive” each time. Also, in test [2], the compound was called inactive.

Turning to `Brc1c(Br)c(Br)c2[nH]cnc2c1Br`, the Potency in test [1] was 12.6 µM (active). For the same compound, the call in [2] was inactive. Besides, the Potency entry in test [3], in test [4], in test [5], in [6] and in test [7] was “inactive” each time.

`CCCCCCCCCC(=O)NC(CN1CCOCC1)[C@H](O)c1ccccc1` (some centres undefined): the Potency entry in test [1], in [3], in test [4], in [5], in test [6] and in test [7] was “inactive” each time. The result in test [2] was inactive.

Turning to `O=c1[nH]c2cc(Cl)ccc2c(O)c1-c1ccc(Oc2ccccc2)cc1`, the Potency in test [1] is 8.91 µM (active). In addition, in test [2], the call was inactive. The Potency result in [3], in test [4], in test [5], in [6] and in test [7] was “inactive” in each case.

With `C[C@@H](NCCc1ccc(O)cc1)[C@@H](O)c1ccc(O)cc1`, the Potency entry in test [1], in [3], in test [4], in [5], in test [6] and in test [7] was “inactive” each time. Besides, the call in test [2] was inactive.

As to `O=C(O)c1cccnc1C(=O)O`, the Potency result in [1], in test [3], in test [4], in test [5], in [6] and in [7] was “inactive” throughout. The compound was classed as inactive in test [2].

With `CC[C@H](NC(=O)c1c(C)c(-c2ccccc2)nc2ccccc12)c1ccccc1`, the Potency entry in test [1], in [3], in [4], in test [5], in test [6] and in [7] was “inactive” in each case. For the same compound, in test [2], the result was inactive.

As to `O=C(O)c1cc(=O)cc(C(=O)O)[nH]1`, the Potency entry in test [1], in test [3], in [4], in [5], in test [6] and in [7] was “inactive” each time. Further, the result in test [2] was inactive.

On to `N[C@H](C(=O)O)[C@H](Cc1ccccc1)C(=O)O`, for which the Potency result in test [1], in test [3], in test [4], in [5], in test [6] and in test [7] was “inactive” throughout. Moreover, in [2], the call was inactive.

As for `CSC(N)=NCCC[C@H](N)C(=O)O`, the Potency result in test [1], in test [3], in [4], in [5], in test [6] and in test [7] was “inactive” throughout. Further, the outcome in [2] was inactive.

Regarding `CN1Cc2sccc2C(c2ccc(O)c(O)c2)C1` (centres undefined), the Potency result in test [1], in [3], in test [4], in test [5], in [6] and in test [7] was “inactive” throughout. Further, the result in [2] was inactive.

In the case of `Nc1nc2c(nc(Br)n2C2OC3COP(=O)(O)O[C@@H]3C2O)c(=O)[nH]1` (some centres undefined), the Potency entry in test [1], in test [3], in test [4], in [5], in test [6] and in [7] was “inactive” each time. For the same compound, in [2], the compound was called inactive.

As for `CO/N=C(\C(=O)N[C@@H]1C(=O)N2C(C(=O)O)=C(CSc3nc(=O)c(O)nn3C)CSC12)c1csc(N)n1` (some centres undefined), the Potency entry in test [1], in [3], in test [4], in [5] and in test [11] was “inactive” throughout. Also, the compound was classed as inactive in test [2].

Turning to `NCCC1CCCC(CCN)N1` (centres undefined), the Potency entry in test [1], in test [3], in test [4], in [5], in test [11] and in test [7] was “inactive” throughout. The compound was classed as inactive in test [2].

`c1ccc2nc(C3=NCCN3)ccc2c1`: the Potency entry in test [1], in test [3], in [4], in test [5] and in [7] was “inactive” each time. Besides, the call in [2] was inactive.

Consider `NC/C=C\C(=O)O`, for which the Potency entry in test [1], in test [3], in [4], in [5], in test [11] and in [7] was “inactive” each time. The compound was classed as inactive in test [2].

`C=CC[C@H](N)C(=O)O`: the Potency entry in [1], in test [3], in [4], in test [5], in test [11] and in test [7] was “inactive” in each case. In addition, the compound was classed as inactive in test [2].

In the case of `COc1cc(CNC(=O)CCCCCCC(C)C)ccc1O`, the Potency entry in test [1], in test [3], in test [4], in [5] and in [7] was “inactive” throughout. Further, in test [2], the call was inactive.

For the compound `O=c1[nH]c(=O)c2nc3ccccc3nc2[nH]1`, the Potency result in test [1], in test [3], in [4], in test [5], in test [11] and in test [7] was “inactive” throughout. Besides, in [2], the compound was called inactive.
